The first assay deals with SEC11C. As to the kind of experiment: pooled miR-30 sensor sort-seq; sequence = guide strand. The note with it: shRNA.
Consider TTGGAATGTCTCGTCCTTCAAC, for which the sensor-assay potency score (higher = more potent) is -1.07.

In turn, TTCAACTTTAAAAACAACTATT showed a sensor-assay potency score (higher = more potent) of -1.15.

Turning to TTTGATTACTCTGTGAACTATT, the sensor-assay potency score (higher = more potent) is -0.483.

TAGTCATTCATTATTATGGTGA had a sensor-assay potency score (higher = more potent) of -0.647.

Take TTACTCTGTGAACTATTGGAAT: the sensor-assay potency score (higher = more potent) is -1.07.

The target in the next assay is SEC22B. The description is as above. The note with it: shRNA.
TCGAGCACAACTGTCAATGTAG gave a sensor-assay potency score (higher = more potent) of 0.24.

For the sequence TCGTTGTAACACTTCTTCGATA, the sensor-assay potency score (higher = more potent) was -1.15.

In turn, TCTAATACACATCTCTGTGAGC had a sensor-assay potency score (higher = more potent) of -0.275.

Regarding TTCATTTTCAGGACATCTCTTT, the sensor-assay potency score (higher = more potent) amounted to 0.0656.

For the sequence TCAATGTAGAGCTTCTTGGTTT, the sensor-assay potency score (higher = more potent) is -0.305.

Sequence TTCTAATACACATCTCTGTGAG registered a sensor-assay potency score (higher = more potent) of 0.118.

Regarding TAATATAATTCACTTACCCTAA, the sensor-assay potency score (higher = more potent) was -0.417.

Regarding TAGCCTTTGAATCCAATGCTGA, the sensor-assay potency score (higher = more potent) is -0.568.

As to TTGGATTCTAATACACATCTCT, the sensor-assay potency score (higher = more potent) was found to be 0.391.

Turning to TTTCAGGACATCTCTTTTCTTG, the sensor-assay potency score (higher = more potent) is -0.395.

As for TTTCCTGAAAATATACACCTAC, the sensor-assay potency score (higher = more potent) stood at 0.224.

For the origin of these results see the OligoGym collection.
Further: reference of the scale not given here.
